Reference: PubChem BioAssay (NCI)
“And” between values parts separate entries of the source, which are not always exact repeats. Identical values can stand only once. This is part of a sample that, as a whole, favours compounds with a hit. Of some 83,000 tested, about 20% had one in any assay.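 Testing used 96-well plates and a 48-hour single-concentration exposure. Example: -40 means 40% of the starting cells died.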 A number with no mark means an inactive call. The source made the active and inactive calls. The calls were made as follows: active = growth percent below 10; inactive = the rest.

Tested on: HL-60(TB) leukemia
Assay: NCI-60 one-dose screen, 48 h (100 = growth as untreated, 0 = no growth, -100 = all killed)
Conditions: 10 µM unless noted

| SMILES | growth |
| --- | --- |
| CC(C)(C)CC(C)(C)c1ccc(OCCO)cc1 | 91.5% |
| O=C1Nc2ccc(Br)cc2/C1=N/c1n[nH]c(=S)s1 | 99.2% |
| CC(C)c1ccc(COCc2cc(CN3CCCC3)c(O)c3ncccc23)cc1 | -20.3% (active) |
| COc1c(NC=O)c2c(c([N+](=O)[O-])c1OC)C(=O)OC2 | 98% and 90.7% |
| CN1C(=O)CNC(=O)[C@H](NC(=O)c2nc3ccccc3cc2O)CSSC[C@H]1C(=O)NCCCc1nc2ccccc2cc1O | -44.3% (active) |
| Cc1ccc2nc(-c3c(N)n[nH]c3CCCO)[nH]c(=O)c2c1 | 108% |
| COC(=O)c1ccccc1Br | 76.5% |
| COc1ccccc1CNCCCN1C(=O)c2ccc3c4c(ccc(c24)C1=O)C(=O)N(CCCNCCCCNCCCCN)C3=O | -37.8% (active) |
| COc1ccc(-c2ccc(C)n2-c2ccc(-c3nc4ccccc4s3)cc2)cc1 | 53.5% |
| COc1cccc(CNc2ncnc3c2ncn3C2OC(CO)C(O)C2O)c1O (stereo not given) | -47% (active) |
| O=C1C[C@@H]2/C(=C(O)\C=C\c3ccccc3)C(=O)C=C[C@@H]2O1 | 13.3% |
| N=C(N)c1ccc(-c2ccc(-c3cc(Cl)cc(Cl)c3)o2)o1 | -64% (active) |
| COC(=O)Nc1nc2ccc(Sc3ccccc3)cc2[nH]1 | -5.94% (active) |
| CCOC(=O)c1sc(Nc2ccc(Cl)cc2)nc1C | 27.2% |
| O=C(NCCc1nccs1)c1cnc2c(S)cccc2c1 | 16.6% |
| Cn1cc(C(=O)c2nc(-c3c[nH]c4ccccc34)no2)c2ccccc21 | 58.5% |
| COc1cc2oc(-c3cccc(NC(=O)c4cccc(Br)c4)c3)cc(=O)c2c(OC)c1OC | 65.5% |
| Cc1ccc(-c2nc3ccccn3c2/C=C2/C(=O)Nc3cc(Cl)ccc32)cc1 | 50.3% |
| CC(C)(C)c1ccc(OP(=S)(N/N=C/c2ccccc2O)Oc2ccc(C(C)(C)C)cc2)cc1 | 77.8% |
| COc1cccc(C(=O)NNc2nc(N3CCOCC3)nc(N3CCN(C(c4ccccc4)c4ccccc4)CC3)n2)c1 | 76.4% |

| SMILES | growth |
| --- | --- |
| CCNc1nc(-c2ccc(Cl)c(OC)c2)c(-c2ccnc(NCCCNS(=O)(=O)c3ccc(Cl)cc3)n2)s1 | 34.9% |
| CCOP(C)(=O)/C(Cc1ccc(OC)c(OC)c1)=N\O (stereo not given) | 98.1% |
| N#Cc1ccc(NC(=O)c2ccc3cccnc3c2O)cc1 | 4.59% (active) |
| COc1ccccc1Nc1nnc(-c2ccc(Cl)cc2)o1 | -9.62% (active) |
| O=C(CSc1nc2ccc([N+](=O)[O-])cc2[nH]1)Nc1cccc(C(F)(F)F)c1 | 0.11% (active) |
| Oc1ccc(Cl)cc1-c1cc(-c2ccccc2Cl)[nH]n1 | 46.6% |
| CN(C)c1ccc2nc3ccc(=O)cc-3sc2c1 | -21.3% (active) and -7.59% (active) |
| COc1ccc(/C=C/c2nc(Nc3ccc(Cl)cc3)c3ccccc3n2)cc1 | -11.3% (active) |
| O=C(c1ccccc1)[C@H]1[C@@H]2CCCN2[C@]2(C(=O)Nc3ccc(F)cc32)[C@]12C(=O)Nc1ccccc12 | 68.3% |
| Nc1c(C(=O)Nc2cccc(Cl)c2)sc2nc3c(cc12)C(=O)CCC3 | 33.1% |
| COc1ccc2nc(NC(=O)CN3CCn4c(nnc4C(F)(F)F)C3)sc2c1 | 103% |
| COc1cc2c(c(OC)c1OC)CCC(c1cccc(C(=O)Nc3cccc(Cl)c3)c1)O2 (stereo not given) | 82.7% |
| CN1C=CN(Cc2ccc(-c3ccccn3)nc2)[CH-]1.CN1C=CN(Cc2ccc(-c3ccccn3)nc2)[CH-]1.[Au+3] | -9.42% (active) |
| CC[C@@H](C(=O)[C@@H](C)[C@@H](O)[C@H](C)[C@@H]1O[C@@H]([C@@H](CC)C(=O)NCCc2ccc(F)cc2)CC[C@@H]1C)C1O[C@]2(C=CC(=O)[C@]3(CC[C@@](C)([C@H]4CC[C@](O)(CC)[C@H](C)O4)O3)O2)[C@H](C)C[C@@H]1C (stereo not given in full) | 6.93% (active) |
| O=C(O)C1CSCN1 (stereo not given) | 80.4% and 83.9% |
| CCN(CC)C(=O)C1CCN(C(=O)c2ccccc2)CC1 | 89.3% |
| Oc1c(Br)cc(Cl)cc1C(c1cc(Cl)cc(Br)c1O)C(Cl)(Cl)Cl | 9.73% (active) |
| C#CCn1cnc2c(Nc3cccc(NC(=O)C=C)c3)ncnc21 | 99.6% |
| O=C(Nc1ccc(-n2ccc3c(NC(=O)c4ccccc4)ncnc32)cc1)Nc1cccc(Cl)c1Cl | 62.9% |
| CC(=O)OC[C@]1(C)C=C2C(=O)[C@](C)(O)C3(CC3)C(C)=C2[C@H]1OC(C)=O | 96.4% |
